Assay results from the antibiotic and cytotoxicity screens of Wong et al. (2023).
In all, about 39,000 compounds went through this assay and about 3,300 (8.5%) were called active. The sample as a whole holds a higher share of actives than the screen did.

What follows are molecules tested on HepG2 (assay: cytotoxicity call (relative viability < 0.9)). Settings: 10 µM.

Compound	cytotoxicity call
C[C@@H](O)C#Cc1ccc2c(c1)O[C@H](CN(C)C(=O)c1ccncc1)[C@@H](C)CN([C@@H](C)CO)S2(=O)=O	inactive
COc1cc2c(cc1OC)CN(C(=O)[C@@H]1[C@H]3C(=O)O[C@H](c4ccccc4)[C@H](c4ccccc4)N3[C@H](c3ccc(OCCO)cc3)[C@@]13C(=O)Nc1ccc(C#CC4(O)CCCCCC4)cc13)CC2	active
CC(=O)O[C@H]1CC[C@]2(C)[C@H]3CC[C@]4(C)C(=CC(=O)O[C@H]4c4ccoc4)[C@]3(C)[C@H](OC(C)=O)C[C@H]2C1(C)C	inactive
C[C@@H]1CN([C@@H](C)CO)S(=O)(=O)c2ccc(C#Cc3ccncc3)cc2O[C@@H]1CN(C)C(=O)c1ccncc1	inactive
Cc1noc(C)c1NC(=O)Nc1ccc2c(c1)C(=O)N([C@H](C)CO)C[C@H](C)[C@H](CN(C)Cc1ccc(Cl)c(Cl)c1)OCCCC[C@@H](C)O2	inactive
C[C@@H]1CCCCO[C@H](CN(C)Cc2ccc(Cl)c(Cl)c2)[C@H](C)CN([C@@H](C)CO)C(=O)c2cc(NC(=O)Nc3ccc(F)cc3)ccc2O1	inactive
C[C@@H]1CCCCO[C@H](CN(C)CC2CCCCC2)[C@H](C)CN([C@H](C)CO)C(=O)c2cc(NC(=O)C3CCCCC3)ccc2O1	inactive
C[C@@H]1CCCCO[C@H](CN(C)C(=O)c2ccccc2)[C@@H](C)CN([C@H](C)CO)C(=O)c2cc(NS(=O)(=O)c3ccc(Cl)cc3)ccc2O1	inactive
C[C@H]1CN([C@@H](C)CO)C(=O)c2cccc(NC(=O)c3nc4ccccc4s3)c2O[C@@H]1CN(C)C(=O)Nc1cccc2ccccc12	inactive
NC(=O)Cn1c(=O)c2ccccc2n(CC(N)=O)c1=O	inactive
COCCNC(=O)C[C@H]1CC[C@@H](NS(=O)(=O)c2ccc(C)cc2)[C@H](CO)O1	inactive
COC(=O)[C@@H](Cc1ccc(-n2cc(COc3ccccc3/C=C(C)/C=C/C(=O)NO)nn2)cc1)N1CC2=CCCC=C[C@@H]2[C@H]1[C@H](O)Cc1ccccc1	active
C[C@@H]1CN([C@@H](C)CO)C(=O)c2cc(Br)cnc2O[C@@H]1CN(C)S(=O)(=O)c1ccccc1	inactive
CC(=O)N1CCO[C@H]2CCN(C(=O)c3ccn(C)n3)C[C@H]21	inactive
O=C1CN(S(=O)(=O)Cc2ccccc2)C[C@@H]2[C@@H](c3ccc(C#Cc4cccc(F)c4)cc3)[C@@H](CO)N12	active
CC(C)N1C[C@H](C)[C@@H](CN(C)Cc2ccc(Oc3ccccc3)cc2)Oc2c(cccc2-c2nnc(-c3ccncc3)o2)C1=O	inactive
Cc1ccc(S(=O)(=O)Nc2cccc3c2O[C@H](CN(C)Cc2ccc(-c4ccccc4)cc2)[C@H](C)CN([C@H](C)CO)C3=O)cc1	active
C[C@H]1CCCCO[C@@H](CN(C)C(=O)NC2CCCCC2)[C@@H](C)CN([C@@H](C)CO)C(=O)c2cc(NC(=O)NC3CCCCC3)ccc2O1	inactive
N[C@H](c1ccc2c(c1)OCCO2)c1ccco1	inactive
CN(C)S(=O)(=O)N(C)c1ccccc1	inactive
C/C=C/c1ccc2c(c1)O[C@H](CN(C)S(=O)(=O)c1ccccc1OC)[C@@H](C)CN([C@H](C)CO)S2(=O)=O	inactive
CCC(=O)O[C@H]1[C@@H]2CC3=C4CC(=O)O[C@@H](c5ccoc5)[C@]4(C)CC[C@@H]3[C@@](C)(C2=O)[C@@H](CC(=O)OC)C1(C)C	inactive
COC1C(C(=O)O)OC(C)C(O)C1O.COC1OC(C(=O)O)C(O)C(O)C1O (configuration not stated) [ALGINIC ACID [Mol Wt ~200,000; monomers shown] ]	active
COCC#Cc1ccc2c(c1)O[C@H](CN(C)S(=O)(=O)c1ccc(OC)cc1)[C@H](C)CN([C@H](C)CO)S2(=O)=O	inactive

Compound	cytotoxicity call
NCC[C@H]1CC[C@@H](NC(=O)Cc2ccncc2)[C@@H](CO)O1	inactive
C[C@H](CO)N1C[C@H](C)[C@H](CN(C)C(=O)CN2CCOCC2)Oc2ncc(C3=CCCCC3)cc2C1=O	inactive
Cc1cccc(S(=O)(=O)N2C[C@@H](O)COC[C@H]3O[C@H](CC(=O)NCc4ccc(Cl)c(Cl)c4)CC[C@@H]32)c1	inactive
COc1nc(N)nc2c1ncn2[C@@H]1O[C@H](CO[P@@](=O)(N[C@@H](C)C(=O)OCC(C)(C)C)Oc2cccc3ccccc23)[C@@H](O)[C@@]1(C)O	active
COc1ccc(COC[C@]23N=C4SCc5ccccc5C(=O)N4[C@H](c4ccccc4O2)[C@H]3CO[Si](C)(C)C(C)(C)C)cc1	inactive
COc1ccc(NC(=O)Nc2ccc3c(c2)CC(=O)N([C@H](C)CO)C[C@H](C)[C@@H](CN(C)CC2CCCCC2)O3)cc1	inactive
C[C@@H]1CCCCO[C@@H](CN(C)C(=O)CCC(F)(F)F)[C@@H](C)CN([C@@H](C)CO)C(=O)c2cc(NS(=O)(=O)c3ccc(Cl)cc3)ccc2O1	inactive
CCOC(=O)N(C)C[C@@H]1OCc2cn(nn2)CCCC(=O)N([C@@H](C)CO)C[C@@H]1C	inactive
C[C@@H]1CN([C@@H](C)CO)S(=O)(=O)c2ccc(C#CC(C)(C)O)cc2O[C@H]1CN(C)C(=O)CN(C)C	inactive
C[C@@H]1CCCCO[C@H](CN(C)S(=O)(=O)c2cccs2)[C@@H](C)CN([C@H](C)CO)C(=O)c2cc(NC(=O)Nc3ccc(F)cc3)ccc2O1	inactive
COc1ccc(NC(=O)Nc2cccc3c2O[C@H](CN(C)Cc2ccc(C(=O)Nc4ccccc4N)cc2)[C@H](C)CN([C@@H](C)CO)C3=O)cc1	inactive
COc1ccc(S(=O)(=O)Nc2ccc3c(c2)CC(=O)N([C@@H](C)CO)C[C@@H](C)[C@H](CN(C)Cc2ccc(-c4ccccc4)cc2)O3)cc1	active
O=C(NC1(C(F)(F)F)Oc2cc(Cl)c(Cl)cc2O1)C1=C(N2CCOCC2)/C(=C/c2ccccc2)CC1	active
C[C@@H]1CN([C@@H](C)CO)C(=O)CCCn2nncc2CO[C@@H]1CN(C)S(=O)(=O)c1ccc2c(c1)OCCCO2	inactive
COc1cccc(C#Cc2cnc3c(c2)C(=O)N([C@H](C)CO)C[C@H](C)[C@H](CN(C)C(=O)C2CCOCC2)O3)c1	inactive
C[C@H]1CN([C@@H](C)CO)C(=O)c2cccc(NS(=O)(=O)c3ccc(Cl)cc3)c2O[C@@H]1CN(C)Cc1ccc(C(F)(F)F)cc1	inactive
C[C@@H]1CN([C@@H](C)CN=[N+]=[N-])C(=O)c2cc(NC(=O)Nc3ccccc3)ccc2O[C@@H](C)CCCCO[C@H]1CN(C)S(=O)(=O)c1ccc(F)cc1	active
NC[C@@H]1O[C@H](C23CC4CC(CC(C4)C2)C3)Cc2c1ccc(O)c2O	inactive
C[C@@H]1CCCCO[C@H](CN(C)S(=O)(=O)c2ccccc2)[C@@H](C)CN([C@@H](C)CO)C(=O)c2cc(NC(=O)c3ccccc3)ccc2O1	inactive
C[C@H](CO)N1C[C@H](C)[C@H](CN(C)Cc2ccc(Oc3ccccc3)cc2)Oc2c(NC(=O)Nc3ccc(C(F)(F)F)cc3)cccc2C1=O	inactive
Cc1noc(C)c1S(=O)(=O)Nc1ccc2c(c1)C(=O)N([C@@H](C)CO)C[C@@H](C)[C@@H](CN(C)Cc1ccc(C(=O)Nc3ccccc3N)cc1)OCCCC[C@H](C)O2	inactive
OCCN1CCN(c2ncnc3c2ncn3[C@H]2CN(Cc3cccc(C(F)(F)F)c3)C[C@@H](CO)O2)CC1	inactive
C[C@H](CO)N1C[C@H](C)[C@@H](CN(C)S(=O)(=O)c2ccc(F)cc2)Oc2ccc(NS(C)(=O)=O)cc2C1=O	inactive
O=C(O)CNC(=O)C1CCC1	inactive

Compound	cytotoxicity call
Cc1noc(C)c1NC(=O)N(C)C[C@@H]1Oc2c(NC(=O)Nc3ccc(C(F)(F)F)cc3)cccc2C(=O)N([C@H](C)CO)C[C@H]1C	inactive
COc1ccc(CN(C)C[C@H]2Oc3ccc(NC(=O)Cn4cnnn4)cc3CC(=O)N([C@H](C)CO)C[C@H]2C)cc1	inactive
C[C@@H]1CN([C@H](C)CO)C(=O)c2cccc(NC(=O)c3nc4ccccc4s3)c2O[C@@H]1CN(C)Cc1ccc(C(=O)Nc2ccccc2N)cc1	inactive
Cc1noc(C)c1NC(=O)Nc1ccc2c(c1)CC(=O)N([C@H](C)CO)C[C@@H](C)[C@@H](CN(C)Cc1ccc(Oc3ccccc3)cc1)O2	inactive
C[C@@H]1CN([C@@H](C)CO)C(=O)c2cc(NC(=O)Nc3ccc(F)cc3)ccc2O[C@@H](C)CCCCO[C@H]1CN(C)Cc1ccccc1	active
C[C@H](CO)N1C[C@H](C)[C@H](CN(C)C(=O)c2ccncc2)Oc2cc(C#Cc3ccncc3)ccc2S1(=O)=O	active
C=CCN(C(=O)[C@H]1N(C(C)(C)CO)C(=O)[C@H]2[C@H](C(=O)O)[C@@H]3C=C[C@@]21O3)C(C)(C)C	inactive
C[N+](C)(C)[C@@H]1[C@H]2OC[C@H](O)[C@H]2O[C@@H]1O	inactive
CC(C)(C)[S@](=O)N1Cc2cc(C(=O)NCc3ccc4c(c3)OCO4)nc(-c3cccc(-c4ccncc4)c3)c2[C@@H]1CCO	inactive
C[C@H]1CCCCO[C@H](CN(C)C(=O)NC2CCCCC2)[C@@H](C)CN([C@@H](C)CO)C(=O)c2cc(NC(=O)CCC(F)(F)F)ccc2O1	inactive
COc1ccc(S(=O)(=O)N(C)C[C@H]2OCCCC[C@H](C)Oc3ccc(NC(=O)NC4CCCCC4)cc3C(=O)N([C@H](C)CO)C[C@H]2C)cc1	inactive
Cc1ccc(S(=O)(=O)N(C)C[C@@H]2Oc3ccc(NC(=O)Nc4cccc5ccccc45)cc3CC(=O)N([C@H](C)CO)C[C@@H]2C)cc1	active
CO[C@H]1CN(C)C(=O)c2cc(NS(C)(=O)=O)ccc2OC[C@H](C)N(S(C)(=O)=O)C[C@@H]1C	inactive
C[C@@H]1CCCCO[C@H](CN(C)C(=O)c2ccccc2)[C@@H](C)CN([C@H](C)CO)C(=O)c2cc(NC(=O)c3ccccc3)ccc2O1	inactive
CCS(=O)(=O)N1[C@H](CO)[C@H](c2ccccc2)C12CN(C(=O)CN(C)C)C2	inactive
C[C@H](CO)N1C[C@H](C)[C@H](CN(C)C(=O)Nc2ccc(F)cc2)Oc2ccc(NC(=O)Nc3ccc(C(F)(F)F)cc3)cc2CC1=O	inactive
C[C@H](CO)N1C[C@H](C)[C@@H](CN(C)Cc2ccccc2)OCCCC[C@H](C)Oc2ccc(NC(=O)Nc3ccc(C(F)(F)F)cc3)cc2C1=O	active
COc1ccc(S(=O)(=O)N(C)C[C@H]2Oc3c(NC(=O)c4cnccn4)cccc3C(=O)N([C@H](C)CO)C[C@H]2C)cc1	inactive
CC(=O)On1cc(F)c(=O)[nH]c1=O	active
S=C1SCN(Cc2ccccc2)CN1Cc1ccccc1	active
Cc1nc(CO)co1	inactive
Cc1ccc(S(=O)(=O)N(C)C[C@@H]2OCCCC[C@@H](C)Oc3ccc(NC(=O)Nc4ccccc4)cc3C(=O)N([C@H](C)CO)C[C@H]2C)cc1	inactive
O=S(=O)(NCC[C@@H]1CC[C@H](NS(=O)(=O)c2ccccc2Cl)[C@H](CO)O1)c1ccc(F)cc1	inactive
C[C@@H]1CN([C@H](C)CO)C(=O)c2cc(NS(=O)(=O)c3ccc(Cl)cc3)ccc2O[C@@H](C)CCCCO[C@H]1CN(C)Cc1ccc(Cl)c(Cl)c1	active
